For 20 compounds, growth inhibition, inhibition and outcome results are on record in PubChem BioAssay.

Test [1] in a line: antimalarial activity against Dd2 strain (AID 2302;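 active = growth inhibition above 50% at the single 2 µM test dose, taken to imply half-maximal potency below 2 µM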;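 also: 0% = DMSO untreated growth and 100% = chloroquine plus artemisinin killed control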). The following applies: P. falciparum Dd2 in RBCs, LDH growth readout, 72 h; at 2 µM; stronger effect = higher value.
Test [2] is described as follows: HepG2 cytotoxicity, primary screen, cytotoxicity control for P. falciparum antimalarial project, cell-based, ATP luminescence (AID 2303;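 active = inhibition above 50%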;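 also: 0% = DMSO wells and 100% = digitonin-killed cells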). To be noted: HepG2 viability, 24-48 h, at 10 µM, stronger effect = higher value.
For test [3], the target named is L-lactate dehydrogenase (Plasmodium falciparum (isolate CDC / Honduras)) (UniProt Q27743). The test can be described thus: PfLDH activity inhibition – cell lysate, 3D7 strain, counter-screen for P. falciparum growth inhibition project (AID 2304).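 Also: 0% = vehicle and 100% = reference inhibitor.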 The following applies: P. falciparum 3D7 crude extract, LDH APAD/NBT absorbance; at 2 µM; stronger effect = higher value.
Chain of L-lactate dehydrogenase (Plasmodium falciparum (isolate CDC / Honduras)) (Q27743 whole entry, looked up): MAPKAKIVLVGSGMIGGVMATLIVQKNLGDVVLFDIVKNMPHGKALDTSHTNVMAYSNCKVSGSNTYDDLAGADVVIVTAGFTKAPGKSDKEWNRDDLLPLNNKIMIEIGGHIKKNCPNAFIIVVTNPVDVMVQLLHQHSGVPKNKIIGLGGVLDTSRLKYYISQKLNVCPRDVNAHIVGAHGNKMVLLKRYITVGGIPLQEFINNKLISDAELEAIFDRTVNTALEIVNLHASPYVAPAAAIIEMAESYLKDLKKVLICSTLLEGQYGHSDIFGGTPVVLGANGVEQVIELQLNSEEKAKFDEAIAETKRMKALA
The nature of test [4]: inhibition of 3D7 malaria parasite growth – strain 3D7 (AID 2306).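 Also: 0% = DMSO wells and 100% = chloroquine plus artemisinin control wells.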 The following applies: P. falciparum 3D7 erythrocytic growth, LDH absorbance, 72 h; at 2 µM; stronger effect = higher value.
In test [5] the target is Calcium-dependent protein kinase 1 (Plasmodium falciparum (isolate 3D7)) (UniProt P62344). The test can be described thus: PfCDPK1 kinase inhibitors, biochemical, TCAMS library (AID 1159585; cut-off not given, nearly all actives have IC50 up to about 0.98 µM;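 also: inhibitors leave more ATP so luminescence rises with inhibition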). The following applies: recombinant PfCDPK1, Kinase-Glo ATP depletion luminescence.
Chain of Calcium-dependent protein kinase 1 (Plasmodium falciparum (isolate 3D7)) (P62344 whole entry, looked up): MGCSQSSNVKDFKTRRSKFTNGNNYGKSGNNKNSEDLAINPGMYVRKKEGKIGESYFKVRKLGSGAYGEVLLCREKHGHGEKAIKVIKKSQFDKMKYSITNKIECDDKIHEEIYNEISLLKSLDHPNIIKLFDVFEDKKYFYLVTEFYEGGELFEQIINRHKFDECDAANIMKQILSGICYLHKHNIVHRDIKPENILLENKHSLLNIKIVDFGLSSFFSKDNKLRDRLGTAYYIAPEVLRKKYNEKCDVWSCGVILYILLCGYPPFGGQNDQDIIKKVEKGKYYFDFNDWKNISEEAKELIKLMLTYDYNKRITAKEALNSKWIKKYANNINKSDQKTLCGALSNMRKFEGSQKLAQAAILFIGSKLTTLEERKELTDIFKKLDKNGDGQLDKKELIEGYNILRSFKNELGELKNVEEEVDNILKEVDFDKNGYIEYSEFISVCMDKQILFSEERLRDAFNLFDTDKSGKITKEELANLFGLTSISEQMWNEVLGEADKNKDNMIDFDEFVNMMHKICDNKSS
The target of test [6] is Plasmodium falciparum protein kinase 6 (PK6, PF3D7_1337100) (UniProt Q8IDW1). In words: PfPK6 kinase inhibitors, biochemical, TCAMS library (AID 1159586). The following applies: recombinant PfPK6, Kinase-Glo ATP depletion luminescence.
Chain of Plasmodium falciparum protein kinase 6 (PK6, PF3D7_1337100) (Q8IDW1 1-305): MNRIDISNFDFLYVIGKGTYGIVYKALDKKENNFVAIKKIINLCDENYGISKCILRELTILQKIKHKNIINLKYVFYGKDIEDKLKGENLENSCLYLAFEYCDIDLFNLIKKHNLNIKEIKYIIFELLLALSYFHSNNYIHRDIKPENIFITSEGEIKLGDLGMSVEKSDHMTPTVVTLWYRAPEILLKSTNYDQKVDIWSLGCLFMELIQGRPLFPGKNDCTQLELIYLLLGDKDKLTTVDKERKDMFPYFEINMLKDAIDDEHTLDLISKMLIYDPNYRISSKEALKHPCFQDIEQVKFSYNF
Test [7] has as its target Protein kinase 7 (PK7), Plasmodium falciparum 3D7 (PF3D7_0213400) (UniProt Q7YTF7). In words: inhibition of Plasmodium PK7 catalytic activity – biochemical, TCAMS antimalarial set, Kinase-Glo luminescence (AID 1159587). To be noted: recombinant PfPK7, Kinase-Glo ATP depletion luminescence.
Test [8] deals with Calcium-dependent protein kinase 4 (Plasmodium falciparum (isolate 3D7)) (UniProt Q8IBS5). In words: PfCDPK4 kinase inhibitors, biochemical, TCAMS library (AID 1159588; cut-off not given, nearly all actives have IC50 up to about 0.91 µM). The following applies: recombinant PfCDPK4, Kinase-Glo ATP depletion luminescence.
Chain of Calcium-dependent protein kinase 4 (Plasmodium falciparum (isolate 3D7)) (Q8IBS5 whole entry, looked up): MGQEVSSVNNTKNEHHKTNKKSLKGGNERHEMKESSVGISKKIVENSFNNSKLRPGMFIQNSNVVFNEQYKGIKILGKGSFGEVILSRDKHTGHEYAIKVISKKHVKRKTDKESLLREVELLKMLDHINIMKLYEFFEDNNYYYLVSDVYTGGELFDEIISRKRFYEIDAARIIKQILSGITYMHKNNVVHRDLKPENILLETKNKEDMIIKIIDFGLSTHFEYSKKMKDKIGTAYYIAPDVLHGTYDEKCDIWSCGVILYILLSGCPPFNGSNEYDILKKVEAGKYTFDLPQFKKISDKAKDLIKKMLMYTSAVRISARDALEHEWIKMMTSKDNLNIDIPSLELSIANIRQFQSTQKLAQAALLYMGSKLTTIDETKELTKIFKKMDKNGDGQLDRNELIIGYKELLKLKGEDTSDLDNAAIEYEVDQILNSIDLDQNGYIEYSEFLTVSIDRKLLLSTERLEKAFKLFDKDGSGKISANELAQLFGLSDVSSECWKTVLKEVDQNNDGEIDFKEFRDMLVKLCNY

Values without a mark were called inactive. For some of these results: Results with a measured potency or affinity are listed apart. Calls of active or inactive are those of the source. Unless noted, no rule for the calls is given here.

Chain of Protein kinase 7 (PK7), Plasmodium falciparum 3D7 (PF3D7_0213400) (Q7YTF7 1-343): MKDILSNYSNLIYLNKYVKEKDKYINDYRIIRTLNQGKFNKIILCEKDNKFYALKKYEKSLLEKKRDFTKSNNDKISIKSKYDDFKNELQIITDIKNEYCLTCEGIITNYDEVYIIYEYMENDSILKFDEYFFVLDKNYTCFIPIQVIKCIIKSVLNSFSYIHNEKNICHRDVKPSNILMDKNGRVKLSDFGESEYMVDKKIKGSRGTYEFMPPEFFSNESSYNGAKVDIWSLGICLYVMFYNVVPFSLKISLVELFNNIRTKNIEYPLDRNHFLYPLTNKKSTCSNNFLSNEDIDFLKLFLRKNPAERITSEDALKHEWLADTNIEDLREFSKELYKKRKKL

Turning to `COc1c(C2CCN(CCCCNC(=O)c3cc(-c4ccc(Cl)cc4)oc3C)CC2)ccc2c1CCCC2`, the growth inhibition in test [1] was 27%; in test [4], 97% (active). Further, the inhibition in test [2] is 93% (active); in test [3], 2%. Further, the outcome in test [5], in test [6], in test [7] and in test [8] was inactive.
Consider `COC(=O)c1cccc(N2CCN(CCCNC(=O)/C(=C/C=C/c3cc4cc(Cl)c(Cl)cc4[nH]3)OC)CC2)c1`, for which the results for the growth inhibition in test [1] and in test [4] were 59% (active) and 100% (active), respectively. Further, the inhibition in test [2] is 38%; in test [3], -1%. Further, the outcome in test [5], in test [6], in test [7] and in test [8] was inactive.
As for `COc1ccc(CNCc2cccc(-c3ccc(-c4nc5ccc(C(F)(F)F)cc5[nH]4)cc3)c2)cc1`, the growth inhibition in test [1] was 95% (active); in test [4], 102% (active). Moreover, the figures for the inhibition in test [2] and in test [3] were 23% and 0%, respectively. For the same compound, the outcome in test [5], in test [6], in test [7] and in test [8] was inactive.
As for `CN(C)CCN(Cc1ccccc1-c1ccc(CNCCc2ccccc2)cc1)C(=O)NC1CCCCC1`, the growth inhibition in test [1] is 89% (active); in test [4], 88% (active). The inhibition in test [2] is 98% (active); in test [3], -1%. The outcome in test [5], in test [6], in test [7] and in test [8] was inactive.
As for `O=C(CCCCCNC(=O)c1ccc(O)c(-c2ccc(Cl)c(Cl)c2)c1)NC1CCCc2ccccc21` (stereo not given), the growth inhibition in test [1] was 13%; in test [4] it was 97% (active). The inhibition in test [2] is -7%; in test [3] it was -6%. The outcome in test [5], in test [6], in test [7] and in test [8] was inactive.
In the case of `COc1cc2cc(-c3nc4ccccc4[nH]3)c(N)nc2cc1OC`, the growth inhibition in test [1] and in test [4] was 100% (active) each time. For the same compound, the inhibition in test [2] is 91% (active); in test [3] it was 1%. For the same compound, the result in test [5], in test [6], in test [7] and in test [8] was inactive.
For `O=C(Oc1ccc(Cl)cc1C(=O)Nc1ccc([N+](=O)[O-])cc1Cl)c1ccccc1`, the values for the growth inhibition in test [1] and in test [4] were 19% and 97% (active), respectively. In addition, the inhibition is 88% (active) in test [2] and 3% in test [3]. Also, the result in test [5], in test [6], in test [7] and in test [8] was inactive.
For the compound `Cc1ccc(Nc2nc(C)cc(NC3CCN(C)CC3)n2)cc1`, the values for the growth inhibition in test [1] and in test [4] were 21% and 100% (active), respectively. The inhibition in test [2] is 14%; in test [3] it was 2%. Further, the result in test [5], in test [6], in test [7] and in test [8] was inactive.
On to `CCC(C)(C)c1ccc2nc(N)nc(N)c2c1C`, for which the growth inhibition was 82% (active) in test [1] and 91% (active) in test [4]. The inhibition in test [2] is 62% (active); in test [3], 1%. Moreover, the result in test [5], in test [6], in test [7] and in test [8] was inactive.
For the compound `CN(C)CCCN1CCN(Cc2ccc(-c3ccc(-c4nc5ccccc5[nH]4)s3)cc2)CC1`, the growth inhibition in test [1] is 100% (active); in test [4], 102% (active). For the same compound, the results for the inhibition in test [2] and in test [3] were 19% and 4%, respectively. Moreover, the result in test [5], in test [6], in test [7] and in test [8] was inactive.
For the compound `Cc1cc2c(NC(=O)NC3CCN(CCc4cccc(Cl)c4)CC3)cccc2cn1`, the growth inhibition is 27% in test [1] and 100% (active) in test [4]. The inhibition in test [2] is 12%; in test [3], -5%. Further, the outcome in test [5], in test [6], in test [7] and in test [8] was inactive.
As for `CC(C)Oc1cc2c(cc1NS(=O)(=O)c1ccc(-c3ccc(Cl)cc3)cc1)CCN(C)CC2`, the growth inhibition was 65% (active) in test [1] and 99% (active) in test [4]. Moreover, the inhibition in test [2] was 100% (active); in test [3], -3%. The result in test [5], in test [6], in test [7] and in test [8] was inactive.
Turning to `O=C(NCc1ccccc1F)c1ccc(N2CCC(NCc3cccc(-n4cccn4)c3)CC2)cc1`, the growth inhibition in test [1] is 3%; in test [4], 89% (active). The inhibition in test [2] is 9%; in test [3] it was 4%. The result in test [5], in test [6], in test [7] and in test [8] was inactive.
Take `CN1CCN(C(C(=O)NCc2cc(Cl)cc(Cl)c2)c2ccc(NC(=O)Nc3ccccc3)cc2)CC1` (stereo not given): the growth inhibition in test [1] was 43%; in test [4] it was 98% (active). In addition, the results for the inhibition in test [2] and in test [3] were 23% and -5%, respectively. Further, the outcome in test [5], in test [6], in test [7] and in test [8] was inactive.
In the case of `COc1ccc(-c2ccc(NC(=O)c3cccc(C#N)c3)cc2)cc1CN1CCCN(C)CC1`, the growth inhibition in test [1] is 70% (active); in test [4], 102% (active). Further, the inhibition was 26% in test [2] and 6% in test [3]. Moreover, the outcome in test [5], in test [6], in test [7] and in test [8] was inactive.
As for `CN1CCC(C(=O)N(Cc2ccc(-c3ccc(CNCCc4ccc(S(C)(=O)=O)cc4)cn3)cc2)C2Cc3ccccc3C2)CC1`, the growth inhibition in test [1] was 49%; in test [4], 98% (active). The inhibition in test [2] is 21%; in test [3], -2%. Besides, the outcome in test [5], in test [6], in test [7] and in test [8] was inactive.
As for `O=S(=O)(Nc1cccc(CCN2CCCCC2CCN2CCCC2)c1)c1ccc2ccccc2c1` (stereo not given), the values for the growth inhibition in test [1] and in test [4] were 40% and 91% (active), respectively. Also, the inhibition is 22% in test [2] and -2% in test [3]. The result in test [5], in test [6], in test [7] and in test [8] was inactive.
For `Cc1ccc(CNC(=O)[C@H](CCCN)Nc2nc(NCC3CCCCC3)ncc2C)cc1`, the results for the growth inhibition in test [1] and in test [4] were 5% and 92% (active), respectively. The inhibition in test [2] is 1%; in test [3], 3%. The result in test [5], in test [6], in test [7] and in test [8] was inactive.
For `Cc1cc(C(=O)NC2CCN(Cc3ccccc3)CC2)ccc1-c1nc2ccc(C(F)(F)F)cc2[nH]1`, the figures for the growth inhibition in test [1] and in test [4] were 2% and 95% (active), respectively. Further, the inhibition in test [2] was 19%; in test [3], -1%. Further, the result in test [5], in test [6], in test [7] and in test [8] was inactive.
Turning to `O=C(Nc1ccccc1F)N(CCCn1ccnc1)Cc1csc(-c2ccc(CNCc3ccccc3)cc2)n1`, the growth inhibition is 26% in test [1] and 93% (active) in test [4]. Also, the figures for the inhibition in test [2] and in test [3] were 24% and 2%, respectively. The outcome in test [5], in test [6], in test [7] and in test [8] was inactive.
